Test results: PubChem BioAssay AID449764 (Southern Research Specialized Biocontainment Screening …, 2010)
Among all 2,300 compounds or so, about 1,700 (74%) were called active. The set was probably picked from earlier hits. The list shows a part of the results. Results with a measured potency or affinity are listed apart. Values without a mark were called inactive. How the calls were made is not given here.

Experiment: Mycobacterium tuberculosis H37Rv growth inhibition, no glycerol, confirmatory dose response (AID 449764);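 further: growth read after 7 days of incubation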
Conditions: series mostly up to 100 µM; inhibition: at the top concentration

SMILES	inhibition [%]
O=S(=O)(c1ccc(Oc2ccc3oc4ccccc4c3c2)nc1)N1CCCC1	-0.11
COc1ccc(-c2cc(O)cc(O)c2)cc1	-6.99
CCCCOC1CC(c2ccc(OCc3ccc(OC)cc3)c(OC)c2)N(C)O1 (stereo unspecified)	7.75
CCCCCCOc1ccc(/C=C/C(=O)N2CCOCC2)cc1OC	3.43
O=[N+]([O-])/C=C/c1cn(Cc2ccccc2)c2ccccc12	16.7
Oc1ccc(/C=N/n2c3ccccc3c3ccccc32)cc1	8.46
Cc1ccc(Nc2nc(N)c([N+](=O)[O-])c(N3CCCC(C)C3)n2)cc1C (stereo unspecified)	10.2
Fc1cc(F)cc(Nc2nc(Cl)nc(NC3CCCC3)n2)c1	-2.21
COc1ccc(NC(=O)ON=C2c3ccccc3-c3ccccc32)cc1	5.91
COc1ccc(N/C(=C2\CCCC2=O)C2CCCCC2)cc1	8.32
CC(C)(C)c1ccc(-c2nc3[nH]c(=O)cc(NC(=O)c4ccco4)n3n2)cc1	-2.11
Cc1ccccc1C(=O)Nc1ccccc1C(=O)NCC(C)C	-7.13
O=C1NCCC/C1=N\Nc1ccc(Br)cc1	-6.4
COc1ccccc1N1CCN(c2ccc(-c3ccccc3)nn2)CC1	2.99
CN1CCN(/N=C/c2c3ccccc3c(Cl)c3ccccc23)CC1	7.76
COc1cc(C)ccc1OCCOc1c(C)cc(Cl)cc1Cl	14.7
O=c1oc(-c2ccccc2[N+](=O)[O-])nc2ccccc12	4.79
Cc1noc2ncnc(Sc3ccc(Cl)cc3)c12	-1.06
O/N=C/c1cn(-c2ccc(Cl)cc2)nn1	-16.6
Cc1ccc(Cl)cc1NC(=O)CN1CCN(S(=O)(=O)N2CCOCC2)CC1	0.89
CN1CCN(c2ccc(C(=O)c3cn(-c4ccc(F)c(Cl)c4)nn3)cc2)CC1	3.46
Cc1ccc2[nH]c3c(c2c1)CN(C(=O)CN1CCN(c2ccccn2)CC1)CC3	10.3
COc1cc(CNC(=O)CCCCCCC(C)C)ccc1O	22.9

SMILES	inhibition [%]
CCCCNC(=O)Nc1nnc(-c2ccc(OCC)cc2)o1	4.04
CN(C)C=Nc1ccc2nn(-c3ccccc3)nc2c1	-12.8
O=C(Nc1ccc(Cl)cc1)N(Cc1nc2ccccc2c(=O)[nH]1)Cc1cccs1	-0.82
CCOc1ccc(N/C(C)=C/C(=O)c2ccc3c(c2)OCCO3)cc1	-1.38
Cc1[nH]nc(SCC(=O)NCc2ccccc2)c1[N+](=O)[O-]	3.69
CCC(C)n1c(NC(=O)c2ccccc2)c(C#N)c2nc3ccccc3nc21 (stereo unspecified)	8.82
COc1ccc(-c2oc3ccc(-c4ccc(OC)nc4)cc3c2C#CC2(O)CCCCC2)cc1	7.76
Cc1cc(=O)oc2cc(OC(=O)C3CCN(C(=O)c4ccc(F)cc4)CC3)ccc12	-1.62
CC12CN3CCN(CC(C3)/C1=N\NC(=O)Nc1cccc(Cl)c1)C2	5.72
Cc1ccccc1-c1nc(CN2CCC(C(=O)NCCC3=CCCCC3)CC2)c(C)o1	4.01
Cc1ccc2nc(SCC(=O)Nc3ccc4c(c3)CCC4)[nH]c2c1	5.82
CCCc1cc2c(cc1NC(=O)c1ccccc1Cl)OCO2	7.35
Cc1sc2nc3c4ccccc4c(NCc4ccco4)nn3c(=O)c2c1C	-4.52
Cc1ccc(C2CN(C)C3(C(=O)Nc4ccccc43)C23COc2ccccc2C3=O)cc1 (stereo unspecified)	-10.1
CCOc1ccc(N=c2scc(-c3ccccc3)n2CCO)cc1	-0.96
CC1(C)OC(=O)C(=NNc2ccc(Cl)cc2)C(=O)O1	9.09
Cc1cccc(CSc2nc3c(c(-c4cccs4)c2C#N)CN(C)CC3)c1	5.32
CC1(C)CC(=O)c2c(O)cc(OCc3ccc(Br)cc3)cc2O1	27.8
O=C(CNC(=O)c1ccc(Cl)cc1)c1ccc(Cl)cc1	4.82
COC(=O)C(Cc1ccc(OC(=O)c2ccc(C(F)(F)F)cc2)cc1)N1Cc2ccccc2C1=O (stereo unspecified)	5.41
Cc1ccsc1/C=N/Nc1ccc(F)cc1F	-13.4
CCOC(=O)c1ccc(N=Cc2nc3ccccc3n2C)cc1	-0.5
CC1(C)CC(=O)c2cc(C(=O)NNc3ccccc3)c(=O)n(-c3ccccc3)c2C1	1.32

SMILES	inhibition [%]
Cn1cnnc1SCc1ccc(-c2ccc(Br)cc2)o1	3.16
O=C(Nc1ccc(CN2CCOCC2)cc1)c1ccc(-c2cc(Cl)ccc2Cl)o1	13.3
CCOC(=O)c1ccc(N=C2S/C(=C\c3cc(C)n(-c4cccnc4)c3C)C(=O)N2C)cc1	-1.19
C(=C\c1ccccc1)/C=N/Nc1nc2ccccc2s1	16.2
O=C(COC(=O)C1CC2CCCC(C1)C2=O)NNC(=O)c1ccccc1F (stereo unspecified)	6.77
CC1(c2ccc(Cl)c(Cl)c2)NC(=S)N2C1NC(=S)N2c1ccccc1 (stereo unspecified)	8.16
CC(=O)Oc1c(C)cc(Cl)cc1C(=O)Nc1ccc([N+](=O)[O-])cc1Cl	-3.94
CCCc1nc2oc(C(=O)OCC)c(N)c2c2c1COC(C)(C)C2	9.84
O=C1c2ccccc2C(=O)N1Nc1ccccc1	-0.14
COc1ccc(-c2nc(NC(=O)c3[nH]c(C)c(C(C)=O)c3C)sc2C)cc1	0.11
CCc1noc(C)c1C(=O)Nc1nc(-c2ccc(F)cc2)c(C)s1	-3.73
CCOC(=O)c1ccc(Nc2cc3ccccc3c(=O)[nH]2)cc1	5.75
CCCCOP(=O)(OCCCC)C(Nc1ccc(C(=O)OCC)cc1)c1ccncc1 (stereo unspecified)	7.49
Cc1ccc(C)c2nc(N3CCCC3)c(C#N)cc12	1.81
N=c1c(C(=O)NC2CCCCC2)cc2c(=O)n3ccccc3nc2n1Cc1ccc(F)cc1	-0.07
Cc1ccc(S(=O)(=O)CNC(=S)c2ccc3ccccc3c2)cc1	12.2
O=C(NC1CCCCCC1)c1ccccc1-c1ccccc1	2.75
CCOC(=O)N1CCN(C(=O)COC(=O)C2CCN(S(=O)(=O)c3c(Cl)cccc3Cl)CC2)CC1	-0.31
CCOc1ccccc1NC(=O)C12CC3CC(C1)CC(c1ccc(C)cc1)(C3)C2	3.63
COC(=O)CNC(=O)CSc1nc2sc(-c3ccccc3)cc2c(=O)n1-c1ccccc1	9.12
CCOc1ccc(-c2nn3c(-c4ccccc4)nnc3s2)cc1	-10.9
Cc1ccccc1-c1nc2cc(N)ccc2o1	-20
CCCCCCCCCCNC(=O)C(=O)Nc1ccccn1	-1.26

SMILES	inhibition [%]
CCCCCCCCCCCCCCCC(=O)NCCO	-3.35
O=C(/C=C/c1ccco1)Nc1cccc(-c2nc3ccccc3[nH]2)c1	13.6
N/C(Cc1ccc([N+](=O)[O-])cc1)=N\OC(=O)c1ccc2ccccc2c1	-1.93
COc1ccc(OC(=O)c2cc3cc(Cl)ccc3oc2=O)cc1	-0.49
Cc1cccc(C)c1OCC(=O)Nc1cccc(-c2nnc(-c3ccccc3)o2)c1	9.51
O=C(Nc1nc2c(s1)CCCC2)c1cc(-c2ccc3c(c2)OCO3)nc2ccccc12	0.44
Cc1cc(N2CCN(C(=O)Nc3ccccc3C#N)CC2)c2ccccc2n1	5.5
COc1ccc(N=N/C(=C\O)C(=O)c2cccs2)cc1	-1.6
CCOCCCNS(=O)(=O)c1ccc(NC(=O)N2c3ccccc3Sc3ccccc32)cc1	-3.66
Cc1ccc(C(=O)O/N=C(\N)c2ccc(Br)cc2)cc1C	4.69
COc1ccc(N=Cc2c(OC)ccc3ccccc23)cc1	-15.2
COc1ccc(N=Cc2c(O)cc(C)oc2=O)cc1	-5.32
CCOc1ccc(NC(=O)N(C2CCCCC2)C(C)c2ccncc2)cc1 (stereo unspecified)	-3.13
CCOc1ccc(N=C(NC#N)SCC(=O)NC2CC2)cc1	3.09
CCOc1ccc(N=CC2=C(O)CC(c3ccco3)CC2=O)cc1 (stereo unspecified)	-4.94
C=CCN1CC[C@]23c4c5ccc(O)c4O[C@H]2/C(=N/NC(=O)c2ccccc2)CC[C@@]3(O)[C@H]1C5	-1.3
COc1ccc(N=Cc2c[nH][nH]c2=O)cc1	1.31
Cn1c(N)c(C(=O)COC(=O)c2ccc([N+](=O)[O-])o2)c(=O)n(C)c1=O	-10.6
O=C(c1n[nH]c(=O)c2ccccc12)N1CCN(C2c3ccccc3-c3ccccc32)CC1	4.65
COCCN=C1Sc2nc3ccc(C)cc3cc2CN1Cc1ccco1	8.95
C#CCCc1cscc1/C=[N+](\[O-])c1ccc(C(=O)OCC)cc1	-6.58
O=C(O)c1ccccc1C(=O)NNc1ccc(Cl)cc1Cl	0.63
